Growth data for 8 molecules are collected here from PubChem BioAssay (NCI).

Among the test systems are HCT-15 colon; HT29 colon; SNB-75 CNS; SNB-19 CNS; U251 CNS; PC-3 prostate; SK-MEL-5 melanoma; UACC-62 melanoma; LOX IMVI melanoma; SK-MEL-2 melanoma; EKVX NSCLC; SN12C renal; UO-31 renal; TK-10 renal; ACHN renal; CAKI-1 renal; A498 renal; CCRF-CEM leukemia; MOLT-4 leukemia; SK-MEL-28 melanoma.
Common to all, as to test: NCI-60 one-dose screen, 48 h (100 = growth as untreated, 0 = no growth, -100 = all killed)
What all share (details): 10 µM unless noted

The panel holds about 83,000 compounds, 20% with a hit somewhere; the sample as a whole holds those more often.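 Single-dose data. Exposure time 48 hours. Values below 10 considered active.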 Values without a mark were called inactive. The source made the active and inactive calls.

For `COc1ccc(CC(C)=C(c2ccc(OCCN3CCCC3)cc2)c2ccc(OCCN3CCCC3)cc2)cc1`, the growth in the assay with HCT-15 colon is -85.2% (active); in the assay with HT29 colon, -77.6% (active); in the assay on SNB-75 CNS it was -76.7% (active); with SNB-19 CNS, -81% (active); in the assay with U251 CNS, -70.1% (active); with PC-3 prostate, -73.2% (active). Moreover, the growth is -96.1% (active) in the assay on SK-MEL-5 melanoma; -88.8% (active) with UACC-62 melanoma; -86.6% (active) in the assay with LOX IMVI melanoma; -91.8% (active) with SK-MEL-2 melanoma; -90.8% (active) in the assay on EKVX NSCLC; -82.9% (active) in the assay with SN12C renal. The growth with UO-31 renal was -94.9% (active); in the assay with TK-10 renal it was -94.4% (active); with ACHN renal, -96% (active); in the assay on CAKI-1 renal it was -89.1% (active); with A498 renal it was -87.5% (active); in the assay with CCRF-CEM leukemia it was -40.8% (active). Further, the growth with MOLT-4 leukemia was -60.3% (active).

Regarding `CC/C(=C(/c1ccc(Cl)cc1)c1ccc(OCCN)cc1)c1ccccc1`, the growth was 55.7% with HCT-15 colon; 79.9% in the assay with HT29 colon; 110% in the assay with SNB-75 CNS; 99.8% in the assay on SNB-19 CNS; 92.6% in the assay with U251 CNS; 103% in the assay with PC-3 prostate. Further, the growth with SK-MEL-5 melanoma is 99.1%; in the assay on UACC-62 melanoma it was 107%; in the assay on LOX IMVI melanoma, 27.8%; in the assay with SK-MEL-28 melanoma, 108%; in the assay on SK-MEL-2 melanoma, 105%; in the assay with EKVX NSCLC, 102%. The growth is 104% in the assay with SN12C renal; 78.2% with UO-31 renal; 96.1% in the assay on ACHN renal; 74.6% in the assay with CAKI-1 renal; 92.9% in the assay with A498 renal; 80.5% in the assay with CCRF-CEM leukemia. In addition, in the assay with MOLT-4 leukemia, the growth is 84.1%.

For `C/C(=N\NC(N)=S)c1nnn(-c2ccc([N+](=O)[O-])cc2)c1C`, the growth in the assay with HCT-15 colon is 86.9%; in the assay on HT29 colon it was 104%; in the assay with SNB-75 CNS it was 87.3%; with SNB-19 CNS it was 95.6%; in the assay on U251 CNS, 98.1%; in the assay on PC-3 prostate, 90.8%. The growth with SK-MEL-5 melanoma is 100%; in the assay with UACC-62 melanoma, 98.4%; with LOX IMVI melanoma it was 94.9%; with SK-MEL-28 melanoma it was 104%; in the assay on SK-MEL-2 melanoma, 110%; in the assay on EKVX NSCLC, 62.4%. The growth is 94.5% in the assay on SN12C renal; 70.5% in the assay with UO-31 renal; 97% in the assay on ACHN renal; 90.8% in the assay with CAKI-1 renal; 94% with A498 renal; 101% in the assay on CCRF-CEM leukemia. Moreover, the growth in the assay with MOLT-4 leukemia was 105%.

`NC(=O)n1c(=O)n(-c2cccc(C(F)(F)F)c2)c(=O)c2cc(-c3ccc(F)cc3F)ccc21`: the growth with HCT-15 colon was 10.1%; with HT29 colon, 74.8%; in the assay on SNB-75 CNS, -18.3% (active); in the assay with SNB-19 CNS, 11%; in the assay on U251 CNS it was 6.64% (active); with PC-3 prostate it was -11.8% (active). Also, the growth in the assay on SK-MEL-5 melanoma was -59.7% (active); in the assay on UACC-62 melanoma, -6.78% (active); in the assay on LOX IMVI melanoma it was -28.3% (active); in the assay on SK-MEL-28 melanoma, 26.1%; in the assay on SK-MEL-2 melanoma it was -20.1% (active); with EKVX NSCLC, -0.656% (active). In addition, the growth with SN12C renal is 1.52% (active); in the assay with UO-31 renal, 4.54% (active); with ACHN renal, -3.85% (active); in the assay with CAKI-1 renal, -21.6% (active); with A498 renal it was -26.4% (active); in the assay on CCRF-CEM leukemia, 9.98% (active). Further, the growth with MOLT-4 leukemia is 0.274% (active).

As to `CCCCCc1ccc(S(=O)(=O)Nc2cc(-c3csc(N)n3)ccc2OC)cc1`, the growth with HCT-15 colon is 81.8%; in the assay with HT29 colon it was 114%; in the assay on SNB-75 CNS, 103%; in the assay with SNB-19 CNS, 91.3%; in the assay with U251 CNS, 95.8%; in the assay with PC-3 prostate, 90.8%. The growth in the assay with SK-MEL-5 melanoma was 84.8%; with UACC-62 melanoma, 75.9%; in the assay with LOX IMVI melanoma, 107%; in the assay on SK-MEL-28 melanoma it was 111%; in the assay with SK-MEL-2 melanoma, 112%; in the assay with EKVX NSCLC it was 86.4%. The growth in the assay on SN12C renal was 89.2%; in the assay on UO-31 renal, 53.5%; in the assay with ACHN renal, 98%; with CAKI-1 renal, 88.4%; in the assay with A498 renal, 96.6%; in the assay on CCRF-CEM leukemia, 57.4%. Besides, the growth in the assay on MOLT-4 leukemia was 78.6%.

As to `O=c1[nH][nH]c(-c2ccc(F)cc2)c1-c1nc2ccccc2s1`, the growth with HCT-15 colon was 85%; in the assay with HT29 colon, 110%; in the assay on SNB-75 CNS, 88.4%; in the assay with SNB-19 CNS it was 80.5%; in the assay with U251 CNS, 98.8%; in the assay with PC-3 prostate, 90.3%. Also, the growth in the assay with SK-MEL-5 melanoma was 98.8%; in the assay on UACC-62 melanoma, 81.8%; in the assay on LOX IMVI melanoma, 93.1%; with SK-MEL-2 melanoma it was 100%; with EKVX NSCLC, 90.1%; in the assay on SN12C renal, 82%. The growth in the assay on UO-31 renal was 87.3%; with TK-10 renal, 154%; in the assay with ACHN renal it was 95.1%; with CAKI-1 renal, 87.1%; in the assay on A498 renal it was 67.9%; in the assay with CCRF-CEM leukemia, 86.6%. The growth with MOLT-4 leukemia is 95.8%.

In the case of `O=C(Nc1ccccc1)Nc1nc2ccc([N+](=O)[O-])cc2[nH]1`, the growth was 40.9% in the assay on HCT-15 colon; 84.4% in the assay with HT29 colon; 84.9% in the assay on SNB-75 CNS; 66.3% in the assay with SNB-19 CNS; 55.5% in the assay with U251 CNS; 45.8% in the assay on PC-3 prostate. Further, the growth with SK-MEL-5 melanoma was 40.4%; in the assay on UACC-62 melanoma, 44%; in the assay on LOX IMVI melanoma, 57.2%; with SK-MEL-28 melanoma, 61.6%; with SK-MEL-2 melanoma it was 53.9%; with EKVX NSCLC it was 43.6%. Besides, the growth is 62.7% with SN12C renal; 44.2% in the assay on UO-31 renal; 37.6% in the assay with ACHN renal; 27.1% in the assay on CAKI-1 renal; 52.2% with CCRF-CEM leukemia; 55.7% in the assay with MOLT-4 leukemia.

With `CC(=O)OC[C@@]12Oc3c(cccc3-c3ccc(O)c4c3O[C@]3(COC(C)=O)C(=C4O)C(=O)C[C@H](C)[C@@H]3OC(C)=O)C(O)=C1C(=O)C[C@H](C)[C@@H]2OC(C)=O`, the growth was 11.9% with HCT-15 colon; 10.4% with HT29 colon; -10.4% (active) with SNB-75 CNS; 17.7% with SNB-19 CNS; 16.6% in the assay with U251 CNS; 11.6% with PC-3 prostate. The growth with SK-MEL-5 melanoma is -62.8% (active); with UACC-62 melanoma, -36.9% (active); in the assay on LOX IMVI melanoma it was -66.1% (active); with SK-MEL-2 melanoma it was -20.4% (active); in the assay on EKVX NSCLC, 16.4%; in the assay with SN12C renal, 7.7% (active). Also, the growth with UO-31 renal is 9.35% (active); in the assay with TK-10 renal, 9.84% (active); in the assay with ACHN renal, 7.48% (active); with CAKI-1 renal, 0.254% (active); in the assay on A498 renal, 1.51% (active); with CCRF-CEM leukemia, 14.3%. Further, the growth in the assay on MOLT-4 leukemia is 4.81% (active).
